USP17 block = human USP17-like deubiquitinase inhibition; A8MUK1; purified USP17, Ub-rhodamine cleavage fluorescence, 3 h; inhibition, % at 50 µM; hit rate 6.5% among 47,000; AID 1645855
USP28 inh = inhibitors of human USP28 deubiquitinase | Q96RU2 | purified USP28, Ub-rhodamine cleavage fluorescence, 30 min | inhibition, % at 25 µM | hit rate 3% among 47,000 | AID 1645857
OTUD3 inh = inhibitors of human OTUD3 deubiquitinase. hit rate 0.7% among 47,000. purified OTUD3, Ub-rhodamine fluorescence, 2 h. Q5T2D3. inhibition, % at 25 µM
USP30 block = inhibitors of human USP30 deubiquitinase. hit rate 5.3% among 47,000. Q70CQ3. AID 1645860. inhibition, % at 25 µM. purified USP30, Ub-rhodamine cleavage fluorescence
Target sequence (Q70CQ3 whole entry, looked up): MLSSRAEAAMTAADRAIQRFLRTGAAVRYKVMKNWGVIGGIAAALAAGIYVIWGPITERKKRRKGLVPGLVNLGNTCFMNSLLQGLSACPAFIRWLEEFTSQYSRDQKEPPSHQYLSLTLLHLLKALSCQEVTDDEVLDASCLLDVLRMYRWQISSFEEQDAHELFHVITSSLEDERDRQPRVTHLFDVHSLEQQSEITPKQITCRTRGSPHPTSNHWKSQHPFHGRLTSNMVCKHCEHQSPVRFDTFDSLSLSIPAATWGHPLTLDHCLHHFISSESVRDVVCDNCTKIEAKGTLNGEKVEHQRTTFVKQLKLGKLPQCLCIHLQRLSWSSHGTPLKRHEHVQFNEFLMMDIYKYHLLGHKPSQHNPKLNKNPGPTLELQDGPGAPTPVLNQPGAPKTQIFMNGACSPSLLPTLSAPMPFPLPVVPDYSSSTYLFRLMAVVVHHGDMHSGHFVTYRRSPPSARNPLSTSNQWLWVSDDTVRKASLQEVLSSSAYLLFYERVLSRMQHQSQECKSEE
Numbers stand for hits; n = inactive; x = no result given. In the library only some 11% were active in any assay of this set; here they are far more common. Rule as the data show it: active = inhibition above about 30%; inactive = the rest.

SMILES	USP17 block	USP28 inh	OTUD3 inh	USP30 block
N#Cc1cccnc1N1CCN(C(=O)Nc2cccc3ccccc23)CC1	77	n	n	n
Cc1ccc(Cn2c(CCNC(=O)c3ccc(Cl)cc3)nc3ccccc32)cc1	68	n	n	52
COc1ccccc1-c1nc2c3c(C)c(C)n(Cc4cccnc4)c3ncn2n1	n	51	n	n
CC(=O)Nc1ccc(S(=O)(=O)N2CCCC2c2ccccc2)cc1 (centres undefined)	n	n	n	n
Cc1ccc(Nc2nc(Nc3cccc(Cl)c3)nc3nccnc23)cc1	n	n	n	n
O=C(Cn1c(=O)c2cccn2c2ccccc21)NCc1ccc(F)cc1	n	n	n	n
O=C(O)CN(C(=O)C1CCC1)[C@@H]1C[C@@H]2CO[C@H](c3ccccc3)C[C@@H]2C1	n	n	n	n
Cc1nc(-c2noc3ccc(C(=O)Nc4cccnc4)cc23)cs1	n	n	n	72.5
CCOc1ccc(-c2nc(C#N)c(N3CCN(C(=O)c4ccccc4C)CC3)o2)cc1	52.5	n	n	n
Cn1c(C(=O)Nc2ccc(F)cc2)c(N2CCCC2=O)c2cc(F)ccc21	n	n	n	n
COc1ccccc1NC(=O)C1=C(C)Nc2nc(-c3ccc(N(C)C)cc3)nn2C1c1ccncc1 (centres undefined)	40	n	n	30
COc1ccc(-c2cnc(N)nc2C2CCCN(C(=O)c3ccn[nH]3)C2)cc1 (centres undefined)	n	n	n	n
CC(NC(=O)COCc1cc(-c2ccc(F)cc2)on1)c1ccccc1 (centres undefined)	n	n	n	n
N#Cc1c(-c2ccccc2)cc(N2CCN(C3CCCCC3)CC2)n2c1nc1ccccc12	n	n	n	n
CC(NC(=O)c1ccccc1)c1nc2ccccc2[nH]1 (centres undefined)	n	x	n	x
O=C(c1cccnc1)c1c(N2CCOCC2)[nH]c(=O)c2ccccc12	37	x	n	x
CNc1nc(C2CCCN(S(=O)(=O)c3ccc(F)cc3)C2)nc2c1CN(C(C)=O)CC2 (centres undefined)	n	n	n	n
Cc1scc2nc(C(=O)N3CCCC3)nc(N3CCOCC3)c12	n	n	n	n
CCCNC(=O)c1ccc(Nc2cc(CCC)nc3nc(-c4cccnc4)nn23)cc1	n	n	n	n
O=[N+]([O-])c1cccc(-c2noc(CSc3ccccc3)n2)c1	n	66.9	n	n
COc1cccc(NC(=O)c2ccc(-c3csc(C)n3)cc2)c1	n	59.8	n	n
O=C(NC1CCCC1)c1cccc(-c2ccc(N3CCCC3)nc2)c1	51	n	n	n
O=C(c1ccnc(N2CCCC2)c1)N1CCOC2(CC=CCN(Cc3ccccc3)C2=O)C1 (centres undefined)	n	n	n	n
O=C(Nc1ccccc1Cl)c1ncoc1-c1cccs1	n	n	n	n
Cc1ccc(-n2c(=O)c3ccccc3n(Cc3c(F)cccc3Cl)c2=O)cc1	61.8	n	n	n
SMILES	USP17 block	USP28 inh	OTUD3 inh	USP30 block
CN1C(=O)c2cccnc2Sc2cc(NC(=O)CCc3ccccc3)ccc21	n	n	n	n
C[C@@H]1CCC2(C)CC[C@]3(C)C(=CCC4[C@@]5(C)CCC(O)C(C)(C)C5CC[C@]43C)C2[C@H]1C (some centres undefined)	n	n	n	n
COc1ccc2c(C(O)CN3CCN(c4ccc(F)cc4)CC3)c[nH]c2c1 (centres undefined)	n	n	n	n
Cc1cc(N)n(-c2nc3ccccc3n2Cc2c(F)cccc2Cl)n1	n	n	n	n
Cc1ccc2[nH]c(=O)c(CN(CC3COCCO3)S(=O)(=O)c3ccc(F)cc3)cc2c1 (centres undefined)	76.2	n	n	n
CC1=N[C@@]2(CC[C@@H]3CN(c4ncccn4)C[C@@H]32)C(=O)N1CC1CC1	n	n	n	n
CCOc1ccc(NC(=O)CSCc2nc3sc4c(c3c(=O)[nH]2)CCCC4)cc1	n	n	n	n
Cc1noc(-c2cc(=O)n(CC(=O)NCc3ccccc3F)c3ccccc23)n1	58	n	n	46
COc1ccc(CCN2COc3c(cc(Cl)c4cccnc34)C2)cc1OC	93	n	n	49
Cc1ccc(-c2nc(-c3ccccc3)c(S(=O)(=O)CC(=O)Nc3ccc(C)c(C)c3)[nH]2)cc1	37	n	32	n
COc1ccc(S(=O)(=O)Nc2ccc3nn(C)cc3c2)cc1	34	n	n	n
Cc1ccc(S(=O)(=O)N2CCC(C(=O)OCC(=O)Nc3ccc(OC(F)(F)F)cc3)CC2)cc1C	31	n	n	43
COc1ccccc1CNC(=O)CCCCn1c(=O)c2ccccc2n(CC(=O)NCCC2=CCCCC2)c1=O	42.6	n	n	n
COc1ccc(CC(=O)N2CCc3cc(OC)c(OC)cc3C2COc2ccc([N+](=O)[O-])cc2)cc1 (centres undefined)	n	n	n	44.2
Cc1cccc(-c2noc(CCn3c(=O)[nH]c4ccccc4c3=O)n2)c1	61	30	n	n
CC(/C=C/C(=O)NO[C@@H]1O[C@H](CO)[C@@H](O)[C@H](O)[C@H]1O)=C\C(C)C(=O)c1ccc(N(C)C)cc1 (some centres undefined)	42.7	n	n	n
Cc1nc(-c2cccc(NC(=O)c3ccccc3)c2)cs1	n	n	n	n
Cc1ccc(CN2CCCC(c3nc(-c4cccnc4)n[nH]3)C2)o1 (centres undefined)	n	n	n	n
CC(=O)Nc1ccc(NC(=O)CCc2c(C)c3c(C)nn(-c4ccccc4)c3n(C)c2=O)cc1	n	n	n	n
COc1ccc(CNC(=O)CN2CCSc3ccccc32)cc1	n	n	n	n
COc1cccc(NS(=O)(=O)c2ccc3c(c2)N(C)CCO3)c1	n	n	n	n
Cc1nn(-c2nc3ccccc3[nH]2)c2c1C(c1ccsc1)CC(=O)N2 (centres undefined)	45	n	n	n
Cc1cnc(C(=O)N2CC[C@@H]3CN(CCc4ccccc4)S(=O)(=O)[C@@H]3CC2)cn1	n	n	n	n
O=C(NC1CC1)c1ccc(-c2ccc(N3CCCCC3)nc2)cc1	47.8	n	n	n
CS(=O)(=O)N1CCN(C(=O)C2CN(C(=O)c3ccc4c(c3)OCO4)C2)CC1	n	n	n	n
SMILES	USP17 block	USP28 inh	OTUD3 inh	USP30 block
COc1ccc(S(=O)(=O)NCc2ccc(C(=O)N3CCN(c4ccccn4)CC3)cc2)cc1	n	n	n	n
COc1cccc(NS(=O)(=O)c2ccc(Oc3ccccc3OC)cc2)c1	36.3	33.6	n	36.8
COc1cc(NC(=O)CSc2ncnc3nc[nH]c23)cc(OC)c1	n	n	n	n
Cc1c(OCc2ccccc2F)ccc2c1OC(C)(C)CC2=O	30.7	n	n	n
Cn1c(COc2ccccc2)nnc1SCc1cc(=O)c2cccc(Cl)c2[nH]1	n	n	n	n
COc1ccc(-c2ocnc2C(=O)Nc2ccccc2F)cc1OC	76.0	n	37.4	81.2
O=C(NC1CC1)c1nc(-c2cn(-c3ccc(Cl)cc3)nn2)no1	n	n	n	n
Cc1nnc(Sc2cc(C(=O)NCc3ccco3)c3ccccc3n2)s1	n	n	n	n
Cc1ccc(N2CCN(C(=O)CSc3ccccc3)CC2C)cc1 (centres undefined)	n	n	n	n
O=C(Cn1c(=O)n(Cc2ccncc2)c(=O)c2ncccc21)Nc1cccc(F)c1	n	n	n	n
Cc1ccc(S(=O)(=O)Nc2ccccc2SCCS(=O)(=O)c2ccc(Cl)cc2)cc1	n	n	n	51
